Bioassay records: PubChem, several laboratories
Shown are actives, neighbours in structure and some others; about 3.2% of the full set was active somewhere.
DSG3 Ab inh = human desmoglein-3 autoantibody binding inhibition. P32926. DSG3-coupled beads, scFv-anti-DSG3-GFP binding, flow cytometry; stronger effect = lower value. binding (percent of control), % at 10 µM. 0.48% of 310,000 active. AID 588358;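 active = binding more than 3 SD below its plate's average and above zero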;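 note: hits lower antibody fragment binding to DSG3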
DAGLB inhibitor = diacylglycerol lipase beta (human) inhibition; HEK293T DAGLB membrane lysate, EnzChek fluorogenic substrate; inhibition, % at 5.17 µM; 0.059% of 340,000 active; in the data active = inhibition above about 34%;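 note: 0% = enzyme with vehicle and 100% = wells lacking enzyme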
Target sequence (Q8NCG7 whole entry, looked up): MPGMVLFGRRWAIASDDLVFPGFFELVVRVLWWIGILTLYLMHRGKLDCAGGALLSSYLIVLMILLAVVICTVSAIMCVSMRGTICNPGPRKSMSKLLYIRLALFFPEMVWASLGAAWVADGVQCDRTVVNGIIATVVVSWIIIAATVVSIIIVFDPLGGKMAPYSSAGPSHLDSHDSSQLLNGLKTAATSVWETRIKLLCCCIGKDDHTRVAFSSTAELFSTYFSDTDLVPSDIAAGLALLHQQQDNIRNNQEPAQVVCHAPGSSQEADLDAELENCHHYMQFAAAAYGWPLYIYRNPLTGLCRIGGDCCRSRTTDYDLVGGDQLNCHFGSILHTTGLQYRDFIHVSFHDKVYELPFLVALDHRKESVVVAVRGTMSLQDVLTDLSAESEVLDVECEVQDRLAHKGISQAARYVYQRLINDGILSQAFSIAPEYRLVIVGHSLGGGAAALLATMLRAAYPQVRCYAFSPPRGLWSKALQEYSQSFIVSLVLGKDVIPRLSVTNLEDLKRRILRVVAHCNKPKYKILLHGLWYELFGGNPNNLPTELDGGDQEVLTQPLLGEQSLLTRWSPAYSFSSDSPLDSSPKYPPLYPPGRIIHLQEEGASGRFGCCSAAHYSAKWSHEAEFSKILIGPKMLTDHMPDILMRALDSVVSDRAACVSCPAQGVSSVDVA
MsrA act = bovine methionine sulfoxide reductase A activation. AID 602163. 0.3% of 360,000 active. purified bovine MsrA, absorbance read-out. activation, % at 10.6 µM; in the data active = activation above about 7.5%;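 note: 0% = vehicle and 100% = reference activator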
rCAG binder = r(CAG) repeat RNA binding; TO-PRO-1 dye displacement fluorescence; inhibition, % at 3 µM; 1.3% of 370,000 active; AID 651821;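 active = inhibition above the plate cutoff, the mean of all test compounds on that plate plus 3 SD, cut at about 35% in these data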;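 note: 0% = DMSO alone and 100% = 100 µM mitoxantrone as full dye displacement; higher means more dye released from RNA so lower well fluorescence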
NadD block = inhibitors of Staphylococcus aureus NadD. purified NadD enzyme, colorimetric absorbance read-out. inhibition, % at 20 µM. 0.78% of 360,000 active; in the data active = inhibition above about 26%
MsrA inhibitor = bovine MsrA inhibition; inhibition, % at 15.5 µM; 0.75% of 360,000 active; purified bovine MsrA, absorbance read-out;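 note: 0% = vehicle wells with enzyme and 100% = reference inhibitor wells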
NadD conf = confirmation of Staphylococcus aureus NadD inhibitors. shares compounds with NadD block. purified S. aureus NadD, colorimetric enzyme assay. inhibition, % at 20 µM. 13% of 2,000 active; in the data active = inhibition mostly above about 42%, no sharp cut-off; inactive = mostly below about 42%
MsrA conf = confirmation of bovine MsrA inhibitors; shares compounds with MsrA inhibitor; purified bovine MsrA, absorbance read-out; inhibition, % at 15.5 µM; 41% of 2,300 active; AID 651822;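 note: coupled to thioredoxin reductase with NADPH and selenocystamine and DMSO as substrate; 0% = vehicle only and 100% = full effect of reference inhibitor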
rCAG bind conf = r(CAG) RNA repeat binding, confirmation; shares compounds with rCAG binder; TO-PRO-1 dye displacement fluorescence; inhibition, % at 3 µM; 70% of 4,300 active;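 active = inhibition above a per-plate cutoff, the mean inhibition of sample wells plus 3 SD, cut at about 35% in these data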;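 note: loss of TO-PRO-1 fluorescence as compound displaces dye from 1x1 AA loop RNA; 0% = DMSO only wells and 100% = 100 µM mitoxantrone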
DNA CAG counter = disrupts DNA CAG TO-PRO-1 complex, flagging rCAG hits; AID 652068; 94% of 4,300 active; shares compounds with rCAG binder; inhibition, % at 3 µM; d(CAG) DNA oligo TO-PRO-1 dye displacement, fluorescence;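 active = inhibition above its plate's cutoff, the mean test-well inhibition plus 3 SD, cut at about 4.8% in these data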;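 note: 0% = DNA dye mix with DMSO and 100% = 100 µM mitoxantrone; hits displace the dye from DNA and so lower well fluorescence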
dCAG dye DR = counter-screen for rCAG binders: inhibitors of DNA CAG TO-PRO-1 complex; shares compounds with rCAG binder; DNA CAG/GTC duplex TO-PRO-1 dye displacement fluorescence; 20% of 250 active; IC50, µM; in the data active = IC50 below about 10 µM
Active calls of the source: *; i = inactive; nt = no result shown. Cut-off read from the data, not from the text of the source, unless noted: active = inhibition above about 4.5%; inactive = the rest.

SMILES | DSG3 Ab inh | DAGLB inhibitor | MsrA act | rCAG binder | NadD block | MsrA inhibitor | NadD conf | rCAG bind conf | DNA CAG counter | others
CCOC(=O)Cn1c(=NC(=O)c2cc(-c3cccs3)nc3ccccc23)sc2cc(S(N)(=O)=O)ccc21 | 79 | -1 | -6 | 29 | 56* | 2 | 61* | nt | nt
CCOC(=O)[C@@]12CN(C(=O)OC(C)(C)C)CC=C1N(Cc1ccc(OC)cc1)C(=O)[C@H]2CC(=O)NCc1ccc(C)o1 | nt | nt | nt | 6 | nt | nt | nt | nt | nt
COc1cc(C)c(/C=C/C(C)=C/C=C/C(C)=C/C(=O)O)c(C)c1C | 100 | 6 | -7 | 47* | 14 | 4.7* | nt | 54* | 17* | MsrA conf=4
CC(C)CC(C(=O)Nc1oc(-c2ccccc2)c(-c2ccccc2)c1C#N)N1C(=O)c2ccccc2C1=O (stereo not drawn) | 101 | 7 | -3 | 51* | 36* | 0 | 13 | 39* | 19*
O=C1CCC(C(=O)N2CCN(c3cnccn3)CC2)CN1CCc1ccccc1 (stereo not drawn) | 101 | -1 | -1 | -2 | -5 | 4 | nt | nt | nt
O=C(O)COc1ccccc1/C=N/NC(=O)c1cc(-c2ccc(Cl)cc2)nc2ccccc12 | 92 | 4 | -6 | 79* | 24* | 5.0* | 53* | 72* | 33* | MsrA conf=4;dCAG dye DR=i
COc1cc(OC)cc(-c2c(C#Cc3ccsc3)c3cc(-c4cccc5[nH]cc(C=O)c45)ccc3n2C)c1 | 93 | 2 | -11 | 20 | 46* | 4.9* | 29 | nt | nt | MsrA conf=3
COc1cccc(C(N)c2nc(-c3csc4ccccc34)cs2)c1 (stereo not drawn) | nt | nt | 0 | nt | 3 | nt | nt | nt | nt
CCOc1cc(/C=C(\C#N)c2nc3ccccc3[nH]2)ccc1OC(C)C(=O)O (stereo not drawn) | 105 | -3 | -6 | 19 | -2 | 2 | nt | nt | nt
CCCc1ccc(-c2cc(C(=O)N/N=C/c3ccc([N+](=O)[O-])o3)c3ccccc3n2)cc1 | 96 | 0 | -2 | 45* | 34* | 0 | 22 | 36* | 19*
CCOC(=O)c1c(-c2ccccc2)csc1NC(=O)/C(C#N)=C/c1ccc(O)c(OC)c1 | nt | -32 | -3 | 45* | 44* | 3 | 16 | 87* | 60*
O=C(CN1C(=O)S/C(=C\c2ccccc2)C1=O)NCCCn1ccnc1 | 98 | 3 | -4 | 2 | 6 | 2 | nt | nt | nt
CCCNC(=O)C1(C)CCCN(C(=O)c2cc(C)n(C(C)(C)C)n2)C1 (stereo not drawn) | nt | nt | -4 | 0 | 0 | -1 | nt | nt | nt
COc1cc(/C=C/C(=O)OCC(=O)NCc2ccc3c(c2)OCO3)cc(OC)c1OC | nt | 0 | -2 | 2 | -6 | -1 | nt | nt | nt
O=C(NCCNC(=O)c1ccc(F)cc1)c1ccc(F)cc1 | 111 | 0 | -5 | -2 | -6 | 0 | nt | nt | nt
CC1CCc2c(sc(NC(=O)Cn3nc(C(=O)O)c4ccccc4c3=O)c2C#N)C1 (stereo not drawn) | 94 | 3 | 1 | 4 | 39* | -1 | -6 | nt | nt
COCCCNC(=O)C[C@@H]1C(=O)N2CCCC3=C2[C@@]1(C(=O)OC)CCCC3 | nt | nt | nt | 0 | nt | nt | nt | nt | nt
O=C(Nc1ccccc1C(=O)O)c1cccc(NC(=O)c2ccc(Br)o2)c1 | 96 | 3 | -8 | 45* | -4 | 0 | nt | 40* | 7.8*
CN(Cc1ccccc1)C(=O)OCc1cn(Cc2ccccc2C(F)(F)F)nn1 | nt | nt | nt | -2 | nt | nt | nt | nt | nt
COc1cc(-c2c(C#N)c(N)nc3[nH]c(=S)[nH]c(=O)c23)ccc1O | 96 | 5 | 0 | 1 | -5 | 5.0* | nt | nt | nt | MsrA conf=4
COCCn1c(=NC(=O)c2ccc(S(=O)(=O)N3CCc4ccccc4C3)cc2)sc2cc(S(N)(=O)=O)ccc21 | 110 | 2 | -9 | 34 | 71* | 5.9* | 36 | nt | nt | MsrA conf=4
CC(c1c[nH]c2ccccc12)c1c[nH]c2ccc(Br)cc12 (stereo not drawn) | nt | nt | nt | 12 | nt | nt | nt | nt | nt
OC[C@H]1CC[C@@H]2O[C@H](CCc3ccc(-c4ccc(F)cc4)cc3)[C@@H](n3cc(C4CC4)nn3)C[C@@H]2O1 | nt | nt | nt | 8 | nt | nt | nt | nt | nt
CC1CCc2c(sc(NC(=O)COC(=O)c3ccc(NC(=O)CC#N)cc3)c2C#N)C1 (stereo not drawn) | 99 | -3 | -4 | 39* | 36* | 1 | 17 | 37* | 18*
COC(=O)C1CN(Cc2ccc(OC)cc2)CCS(=O)(=O)N1Cc1cn(Cc2ccc(OC)cc2)nn1 (stereo not drawn) | nt | nt | nt | -1 | nt | nt | nt | nt | nt
SMILES | DSG3 Ab inh | DAGLB inhibitor | MsrA act | rCAG binder | NadD block | MsrA inhibitor | NadD conf | rCAG bind conf | DNA CAG counter | others
C=CCN(Cc1ccc2c(c1)OCO2)C(C#CC1CC1)C(C)C (stereo not drawn) | nt | nt | nt | 3 | nt | nt | nt | nt | nt
Cc1cc(C)c2oc(-c3ccc(C)c(NC(=S)NC(=O)/C=C/c4ccco4)c3)nc2c1 | 93 | 4 | -11 | 21 | 35* | 1 | -2 | nt | nt
CC(C)Oc1ccc(C(=O)Nc2ccc(N3CCCC3)cc2)cc1 | 94 | 17 | -15 | nt | 21 | nt | nt | nt | nt
O=C(Nc1ccccc1)Nc1nnc(Cc2ccccc2F)s1 | 113 | 1 | -3 | 31 | -9 | -1 | nt | nt | nt
CCOC(=O)C1=C(N)n2c(s/c(=C/c3ccco3)c2=O)=C(C(=O)OC)C1c1ccco1 (stereo not drawn) | 88 | 3 | -2 | 57* | 31* | 2 | 2 | 24 | 14*
CCCCCn1cnc2c(sc3nc4c(cc32)CSC(C)(C)C4)c1=O | 109 | -2 | -5 | -2 | -4 | 0 | nt | nt | nt
Cc1sc(NC(=O)c2sc3nc4c(C)cccc4cc3c2N)c(C#N)c1C | 94 | 7 | -1 | 68* | 62* | 2 | 7 | 60* | 32*
O=[N+]([O-])c1ccccc1S(=O)(=O)Nc1ccc(-c2ccc(N3CCCC3)nn2)cc1 | 115 | 5 | -3 | 37* | 25 | 5.0* | nt | 38* | 16* | MsrA conf=2
O=C(CSc1nnc(-c2ccc3c(c2)OCO3)o1)Nc1ncc(C(F)(F)F)cc1Cl | 100 | -1 | 0 | 3 | 34* | -1 | 5 | nt | nt
